Screens deposited in PubChem BioAssay by National Center for Advancing Translational Sciences (NCATS).
Only some compounds are listed: those with a hit (about 20% of all), similar ones and a draw of the others.
Shiga inhibitor = inhibitors of Shiga toxin in Vero cells; Vero cells, Shiga toxin protein synthesis inhibition reporter; inhibition, % at 38.7 µM; 290,000 compounds, 9.2% hits; in the data active = inhibition mostly above about 28%, no sharp cut-off; inactive = mostly below about 43%; also: 0% is about no effect
HCMV antiviral = inhibitors of human cytomegalovirus; AID 1259415; HFF cells, HCMV-luciferase reporter, 72 h; stronger effect = lower value; 410,000 compounds, 4.5% hits; activity change, negative = inhibition, % at 57.5 µM; in the data active = activity change below about -60%; inconclusive = no clear call, values can overlap the other calls; inactive = above about -39%; also: % is scaled to controls: 0 for no effect and ±100 for the full control effect
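Compounds were evaluated in HFFs infected with an HCMV luciferase reporter virus (MOI 1 PFU/cell). Luciferase in lysates collected 72 h post infection served as the replication measure.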
Pf growth 48h = inhibits P. falciparum growth in the first generation, 48 h | 310,000 compounds, 5.9% hits | P. falciparum luciferase growth in erythrocytes, 48 h | Potency, µM (titrated, usually from 28.7 µM), for the others: at the top dose activity change, negative = inhibition, hits mostly inhibitors; also: potency is read from the fitted curve at half-maximal effect; % is scaled to controls: 0 for no effect and ±100 for the full control effect
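Luciferase-expressing parasites in RBCs, 2% Hct / 0.1% parasitemia final; RPMI 1640 + 0.5% Albumax; 37 C, 5% CO2, one generation; luminescence read-out, lower signal = inhibition.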
Pf growth 96h = P. falciparum growth inhibition at 96 hours. P. falciparum luciferase reporter growth, 96 h. Potency, µM (top dose mostly 28.7 µM), for inactives: at the top dose activity change, negative = inhibition, hits mostly inhibitors. 320,000 compounds, 6.9% hits; also: potency is read from the fitted curve at half-maximal effect; % is scaled to controls: 0 for no effect and ±100 for the full control effect
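Two parasite generations (96 h, 37 C, 5% CO2) of compound exposure in infected erythrocytes (0.05% parasitemia, 2% hematocrit). Luciferase-reporter P. falciparum; decreased luminescence indicates inhibited growth, aimed at apicoplast-acting delayed death.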
CHX counter = counter-screen for Shiga toxin inhibitors: cycloheximide protein synthesis inhibition | AID 2314 | 300,000 compounds, 12% hits | cell reporter, cycloheximide protein synthesis inhibition counterscreen | max response, %; in the data active = max response mostly above about 13%, no sharp cut-off; inactive = mostly below about 14%; also: read at 38.3 µM for the half of the compounds with a filed dose; 0% is about no effect
* hit, by the source's call; ? = inconclusive; / = no result given; + = active, no number. Unless noted, calls follow the shape of the dose curve; as a rule, active = well fitted inhibition curve with a large enough effect; inconclusive = small, poorly fitted or top-dose-only effect, or another doubt; inactive = no such curve, though single readings can be large or run the other way.

SMILES	Shiga inhibitor	HCMV antiviral	Pf growth 48h	Pf growth 96h	CHX counter
CCOCCCNC(=O)c1cc(Cl)c(NC(=O)C2=C(C)OCCS2)cc1OC	-3	-80*	?	28%	2
Cc1cccc(-c2nc(CSCC(=O)N3CCN(c4ccccn4)CC3)c(C)o2)c1	-12	-66*	32%	371%	-4
COc1ccc(CCNC2CC(=O)N(CCc3ccc(OC)c(OC)c3)C2=O)cc1 (stereo unspecified)	-5	-29	/	4.7µM*	-2
COc1ccccc1-c1nc(-c2ccncc2)no1	79*	111	111%	/	32*
CCCCc1oc2ccc(NS(C)(=O)=O)cc2c1C(=O)c1ccc(OCCCN(CCCC)CCCC)cc1	/	-82*	/	/	/
Cc1ccc(C2=NN=C(NC(=O)CSc3nnc4c5ccccc5n(C)c4n3)SC2)cc1	30	/	3.3µM*	18%	9
O=C(CC(NC(=O)c1ccccc1)c1ccccc1)Nc1cccc2ccccc12 (stereo unspecified)	-10	98	?	28%	-2
CCOc1ccc(CNS(=O)(=O)c2cc3c(cc2C)NC(=O)CO3)cc1	/	0	/	/	/
Cc1ccc(C2C(C(=O)c3cccs3)=C(O)C(=O)N2c2cccc(C)n2)cc1 (stereo unspecified)	70*	2	14%	34%	17*
N=C1c2ccccc2CN1CC(=O)c1ccccc1	40*	-33	174%	225%	41*
COc1ccc(N(/N=C2\Sc3ccccc3C2=O)C(C)=O)cc1	+	-30	?	?	60*
O=C(c1ccccc1)N1CCN=C1c1ccccc1	1	-14	-11%	12µM*	6
O=C(COC(=O)c1ccc(O)cc1)Nc1cc(S(=O)(=O)N2CCOCC2)ccc1Cl	/	9	?	4.7µM*	/
O=C(O)/C=C/c1cc(F)c(S(=O)(=O)N2CCN(S(=O)(=O)c3ccc4c(c3)OCCO4)CC2)cc1F	-5	/	/	/	-3
CC(C)CN(C[C@@H](OP(=O)(O)O)[C@H](Cc1ccccc1)NC(=O)O[C@@H]1CCOC1)S(=O)(=O)c1ccc(N)cc1	/	/	7%	-7%	/
Brc1ccccc1OCCCn1cnc2ccccc21	52	33	/	84%	35*
COc1ccccc1CCN1CCCC(CN(C)CC(C)(C)CO)C1 (stereo unspecified)	/	51	2%	12µM*	-3
COc1ccccc1NS(=O)(=O)c1cc(NC(=S)Nc2cc(C)cc(C)c2)ccc1Cl	-1	-82*	-25%	?	1
C/C(=N/NC(=O)c1cc(-c2cccc([N+](=O)[O-])c2)n[nH]1)c1ccc(Cl)cc1	-11	5	10%	0%	-4
Cc1ccc(C)c(N2CCN(c3nc4ccccc4n4c(C)nnc34)CC2)c1	/	2	/	/	/
COc1ccc(N(Cc2ccccc2)N=O)cc1	/	37	0%	-12%	18*
CC1CCN(S(=O)(=O)c2ccc(C(=O)Nc3nnc(C4=COCCO4)o3)cc2)CC1	-4	-70*	?	?	-1
Cc1ccc2cc(CNC(C)(C)C)c(=O)[nH]c2c1	-5	15	-18%	/	18*
Cc1c(Cl)cccc1NC(=O)CSc1nc(=O)n(Cc2cccnc2)c2c1CCC2	/	16	/	/	/
C/C(=N/OC(=O)c1ccccc1)c1oc(C)nc1C	64*	44	-6%	0%	51*
SMILES	Shiga inhibitor	HCMV antiviral	Pf growth 48h	Pf growth 96h	CHX counter
CCOC(=O)c1cccc(NC(=O)C2CCCN(S(=O)(=O)c3ccc4c(c3)oc(=O)n4C)C2)c1 (stereo unspecified)	/	-16	/	/	/
CCN1CCN(C(=O)C2CC(c3ccc(F)cc3)=NO2)CC1 (stereo unspecified)	13	3	13%	-4%	7
O=C(Cc1ccccc1)NCC(=O)N1CCC2(CC1)NCCc1[nH]cnc12	14	-28	0%	48%	7
COc1ccc(CCNC(=O)c2cnn(-c3ccc(F)cc3)c2C2CCN(C(=O)OC(C)(C)C)CC2)cc1OC	/	6	/	/	/
Cc1ccc2nc(NC(=O)CSc3cc(C)[nH]c(=O)n3)sc2c1	/	36	/	/	/
O=C(NN1CCOCC1)c1ccccc1Br	5	-16	29%	?	-2
Cc1cccc(OCC(=O)Nc2cccc(-c3nc4ccccc4s3)c2)c1	/	67	/	/	/
Cc1ccc(C)c(CN2CCCN(Cc3ccc(F)cc3)S2(=O)=O)c1	/	0	/	/	/
Cc1cccc(C(=O)N[C@H](C(=O)Nc2cc(S(=O)(=O)N3CCCCC3)ccc2C)C(C)C)c1	-6	15	?	?	0
CN(C)CCN(C(=O)c1ccc2ccccc2c1)c1nc2ccc(F)cc2s1	57	/	38%	30%	18*
O=C(NCCc1ccc(F)cc1)C(=O)NCC(c1ccco1)S(=O)(=O)c1cccs1 (stereo unspecified)	/	-17	/	/	/
O=C(Cc1cccc([N+](=O)[O-])c1)Nc1ccccc1	/	-21	/	/	/
Cc1ccc(/C=N/Nc2nc(Cl)c(Cl)cc2Cl)s1	96*	220	101%	288%	28*
Cc1cccc2nc(CSc3nc4[nH]ncc4c(=O)n3-c3ccccc3Cl)cc(=O)n12	47	12	9.3µM*	9.3µM*	14*
COc1ccc(Nc2ncnc3nc[nH]c23)cc1OC	10	/	14%	-16%	1
CC(CNC(=O)CCC(=O)N1CCOc2ccc(Cl)cc21)c1ccccc1 (stereo unspecified)	4	-7	?	13µM*	-2
O=C(O)c1ccccc1-c1ccccc1C(=O)NNc1ccc([N+](=O)[O-])cc1	21	?	19%	28%	1
CN(CC(=O)Nc1ccccc1Cl)C(=O)CN1C(=O)NC(c2ccccc2)(c2ccccc2)C1=O	/	0	?	-2%	/
CCc1c(C)nc2[nH]nc(-c3ccccc3)n2c1=O	16	70	37%	17%	15*
Cc1ccccc1NC(=O)Cn1c(=O)n(Cc2ccc3c(c2)OCO3)c(=O)c2ccc(C(=O)NC3CCCCC3)cc21	/	-5	/	/	/
O=C(Nc1cccc(Cl)c1)Nc1sccc1-c1nc2ccccc2s1	58	14	?	?	17
COc1cc(/C=C(\C#N)c2nc3c(s2)CCCC3)ccc1O	68*	/	115%	/	50*
COC(=O)CSc1nc2cc(C)cc(C)c2cc1C#N	-10	?	65%	0%	-2
CCC(=O)Nc1ccc(N2CCN(C(=O)c3ccccc3C)CC2)cc1	-5	22	-13%	/	1
CC(C)N(C(=O)C[n+]1ccsc1N)c1ccccc1	20	-29	9%	0%	1
SMILES	Shiga inhibitor	HCMV antiviral	Pf growth 48h	Pf growth 96h	CHX counter
Cc1cccc(C)c1OCC(=O)NNC(=O)Nc1ccc(Cl)cc1	-13	-37	/	30%	2
O=[N+]([O-])c1cc(Cl)cc2c1nc(NCCO)c1ccccc12	-10	-95*	-12%	40%	1
Cc1cccn2c(=O)nc(SCC(=O)N3CCCCCC3)nc12	/	10	7%	8%	/
Cc1ccc(CS(=O)Cc2ccc(C(=O)NCc3ccc4c(c3)OCO4)o2)cc1 (stereo unspecified)	-5	-26	12%	13µM*	14
COCC(=O)N1CCCC(C(=O)c2ccc(-c3ccccc3)cc2)C1 (stereo unspecified)	12	27	-6%	-6%	11*
COc1ccc(-c2nn(-c3ccc(F)cc3F)c3c2cnc2ccc(F)cc23)cc1	/	16	/	/	/
